# Data from article PMC4552634, “A New Set of Chemical Starting Points with Plasmodium falciparum Transmission-Blocking Potential for Antimalarial Drug Discovery” (PLoS ONE, 2015).
# Among all 13,000 compounds or so, about 3,200 (25%) showed an effect of 50% or more. Some of the results follow.
# Test system: P. falciparum stage V gametocytes
# Set-up: BacTiter-Glo ATP luminescence viability of purified stage V gametocytes in 384-well plates, per cent inhibition versus DMSO
# Settings: 48 h, 5 µM; inhibitor
row,SMILES,% Inhibition [%]
1,CC(=O)Oc1c(Cl)c(C)nc(C)c1-c1ccc(Oc2ccc(OC(F)(F)F)cc2)cc1 [TCMDC-137385],74.48
2,Cc1cccc2[nH]c(-c3ccc(-c4cccc(NC(=O)c5cnn6cccnc56)c4)cc3)nc12 [TCMDC-136865],23.94
3,COc1cccc2cc(C(=O)N[C@@H](CC(C)C)C(=O)N[C@H](/C=N/N(C)C(=O)OC(C)(C)C)CC(=O)OC(C)(C)C)oc12 [TCMDC-136092],4.382
4,O=C(NCc1cccc(F)c1)Nc1cccc(-c2cccc(-c3nc4ccc(C(F)(F)F)cc4[nH]3)c2)c1 [TCMDC-133292],-20.5
5,Fc1ccc2nc(Nc3nc(-c4ccccn4)cs3)sc2c1 [TCMDC-125540],71.85
6,C1=CN(Cc2ccccc2)C=CC1=C1C=Nc2ccccc21 [TCMDC-138319],1.652
7,O=C(Cc1ccc(F)cc1)NC1CCN(c2ccnc3cc(Cl)ccc23)C1 (stereo not drawn) [TCMDC-133668],7.133
8,CCOC(=O)c1c(NC(=O)c2ccccc2)sc2c(O)c(CN(CC)CC)ccc12 [TCMDC-124066],-13.75
9,O=C(Nc1ccc(Cl)cc1)Nc1cccc(-c2cccc(-c3nc4ccc(F)cc4[nH]3)c2)c1 [TCMDC-133185],-67.78
10,CN(C)CCCn1c(C(=O)OC(c2ccccc2)c2ccccc2)cc2cc(OCc3ccccc3)ccc21 [TCMDC-138114],99.58
11,COc1cc2c(cc1C(F)(F)F)N(C(=O)Nc1cc(F)cc(-c3cccnn3)c1)CC2 [TCMDC-139045],-0.3523
12,COc1cc(C(=O)Nc2cccc(-c3nc4ccccc4[nH]3)c2)cc(OC)c1OC [TCMDC-125848],-4.164
13,CCC(C)NC(=O)Cn1c2ncccc2c(=O)n1-c1ccc(C)cc1 (stereo not drawn) [TCMDC-124738],-0.9664
14,COc1ccc(CN2CCC(CNC(C)c3cccc4ccccc34)CC2)cc1 (stereo not shown) [TCMDC-141341],-19.33
15,COc1ccc2c(=O)c3ccc(OC)cc3[nH]c2c1 [TCMDC-132054],37.12
16,CC1CCC2(CC1)N=C(N)N=C(N)N2OCc1cc2ccccc2c2ccccc12 (stereo not drawn) [TCMDC-131590],22.45
17,CCOCCCNc1ncc(-c2ccsc2)c(-c2nc(C)cs2)n1 [TCMDC-124842],18.59
18,O=C(Nc1ccc2c(c1)CCC2)c1nc(N2CCN(c3ccncc3)CC2)ccc1Cl [TCMDC-135105],30.18
19,COc1cc(NC(=O)N2CCc3cc(OC)c(OCCN4CCCCC4)cc32)cc(C(F)(F)F)c1 [TCMDC-140782],9.489
20,O=C(/C=C/c1ccc(Cl)c(Cl)c1)N1CCC(CCN2CCC(c3c[nH]c4ccccc34)CC2)CC1 [TCMDC-139620],8.374
21,Cc1cc(C)n(-c2nc(Nc3cccc(C(F)(F)F)c3)nc(-n3nc(C)cc3C)n2)n1 [TCMDC-125770],16.09

row,SMILES,% Inhibition [%]
1,CCC(C)(C)C1CCc2[nH]c3ccccc3c(=O)c2C1 (stereo not drawn) [TCMDC-125226],30.2
2,Cc1cc(NCCCOc2ccc(Cl)cc2)nc(NCc2ccccc2)n1 [TCMDC-137548],-22.71
3,c1ccc(CNCc2ccc(-c3cccc(-c4nc5ccccc5[nH]4)c3)cc2)cc1 [TCMDC-132545],18.29
4,CC[C@H]1CN2CC[C@H]1C[C@@H]2[C@@H](OC(=O)c1ccc(Cl)cc1)c1ccnc2ccc(OC)cc12 [TCMDC-125492],-10.63
5,C/C=C/COc1ccc2ccccc2c1CNCCCCCCCCNCc1c(OC/C=C/C)ccc2ccccc12 [TCMDC-137844],118.6
6,COc1ccc(-c2cnc(NCc3ccccc3)nc2)cc1CNC1CCN(C)CC1 [TCMDC-134121],34.84
7,O=C(NCCCCCN1CCC(c2c[nH]c3ccccc23)CC1)Nc1cccc(Br)c1 [TCMDC-139116],-20.19
8,COc1cc(C(=O)NCCCN2CCN(c3cccc(Cl)c3)CC2)ccc1-c1nc2cc(Cl)c(F)cc2[nH]1 [TCMDC-140095],-11.24
9,COCCOC(=O)C(=O)c1c(-c2ccccc2)c(-c2ccc(OC)c(OC)c2)c2c3cc(OC)c(OC)cc3ccn12 [TCMDC-125087],52.27
10,Cc1cc(CN2CC[C@H](NC(=O)c3ccc(Cl)c(Cl)c3)C2)ccc1OCCN1CCCC1 [TCMDC-140279],-2.29
11,CC(C)CC(C)NC(=O)C1Cc2c([nH]c3cc(Cl)ccc23)C2(CCN(CCc3ccccc3)CC2)N1 (stereo not shown) [TCMDC-141298],48.04
12,COc1c(C2CCN(CCCCNC(=O)c3ccc(-c4ccc(C#N)cc4)cc3)CC2)ccc2c1C(C)(C)CCC2(C)C [TCMDC-135481],92.96
13,COc1ccc2nccc(N3CCC(SCCNCc4ccc5c(n4)NC(=O)CO5)C3)c2n1 (stereo not shown) [TCMDC-134206],10.7
14,CCCCOc1ccc(C(O)C(CN2CCCCC2)c2ccccc2)cc1 (stereo not shown) [TCMDC-124252],4.712
15,CCOc1cc(CC)ccc1C1CCN(CCCCNC(=O)c2ccc(NC(=O)c3ccc(C#N)cc3)cc2)CC1 [TCMDC-138662],87.14
16,CC(=NNC(=S)Nc1ccccc1Cl)c1ccccn1 [TCMDC-124278],2.359
17,CCOc1cc(Cc2cnc(N)nc2N)cc(OCC)c1-n1cccc1 [TCMDC-137295],0.7486
18,COc1ccc(S(=O)(=O)N(CCCN2CCN(C)CC2)Cc2csc(-c3ccc(CNCc4ccccc4)cc3)n2)cc1 [TCMDC-141599],65.47
19,COc1ccc(CCC(C)(C)NCC(O)c2cccc(C(F)(F)F)c2)cc1 (stereo not shown) [TCMDC-131504],-35.85
20,O=C(NC1CCN(Cc2ccccc2)CC1)c1ccc(-c2nc3cc(Cl)c(Cl)cc3[nH]2)s1 [TCMDC-140086],-3.887
21,COc1ccc2nccc([C@@H](O)CN3CCC(NCC(=O)Nc4cc(F)cc(F)c4)CC3)c2n1 [TCMDC-140675],-19.08

row,SMILES,% Inhibition [%]
1,O=C(Nc1ccc(Cl)c(Cl)c1)N1CCC(CN2CCC(c3c[nH]c4ccccc34)CC2)CC1 [TCMDC-140195],-22.77
2,CCCNCc1ccc(-c2ccc(CN(CCOC)C(=O)c3ccccc3)cc2)nc1 [TCMDC-141540],44.11
3,NC(=O)c1ccc(C(=O)Nc2cccc(-c3csc(-c4nc5ccccc5[nH]4)c3)c2)cc1 [TCMDC-132400],-14.2
4,CCCCCc1cc(O)c2c3c(c(=O)oc2c1)CN(C)CC3 [TCMDC-124170],9.829
5,Cc1cc(N/N=C/c2ccccc2[N+](=O)[O-])c2ccccc2n1 [TCMDC-123978],-75.07
6,CCCCN(CCCC)C(=N)c1cccc2c1CCCC2 [TCMDC-131553],17.3
7,CC(C)c1ccc(S(=O)(=O)Nc2cccc(CCN3CCC(N4CCCCC4)CC3)c2)cc1 [TCMDC-134075],76.83
8,CC1CN(c2ccnc3ccc(Sc4ccc(Oc5ccccc5)cc4)cc23)CC(C)N1 (stereo not shown) [TCMDC-135857],94.55
9,NC(=O)c1cccc(C(=O)Nc2ccc(-c3cccc(-c4nc5ccc(C(F)(F)F)cc5[nH]4)c3)cc2)c1 [TCMDC-132200],-70.46
10,COc1ccc(OC)c(NC(=O)CSc2nc(-c3ccccc3Cl)ns2)c1 [TCMDC-124547],60.03
11,COc1ccc2nccc([C@H](O)CN3CCC(NCc4nc5c(F)cccc5[nH]4)CC3)c2c1 [TCMDC-141062],-21.41
12,Cc1cnc(C(=O)Nc2ccc(-c3cccc(-c4nc5ccccc5[nH]4)c3)cc2)cn1 [TCMDC-137026],-17.4
13,CCC(C)NCC(O)(c1ccc(Cl)cc1)c1ccc(Cl)cc1 (stereo not shown) [TCMDC-123502],68.55
14,Clc1cccc(Nc2ccc3c(N4CCCCC4)ncnc3n2)c1 [TCMDC-134937],52.12
15,C#CCOc1ccc2ccccc2c1CNCCCCCCNCc1c(OCC#C)ccc2ccccc12 [TCMDC-137838],115.4
16,Cc1cccc2nc(-c3ccc(-c4ccc(CN5CCOCC5)cc4)cc3)[nH]c12.O=C(O)C(F)(F)F [TCMDC-133825],20.49
17,Cn1cnc2c(Nc3ccncc3)nc(-c3ccc(OC(F)(F)F)cc3)nc21 [TCMDC-141276],-18.84
18,OCC1CCCCN1Cc1cccc(-c2cccc(-c3nc4ccccc4[nH]3)c2)c1 (stereo not shown) [TCMDC-133835],-3.731
19,c1ccc2c(c1)CN(Cc1cc3ccccc3[nH]1)CC1(CCN(Cc3c[nH]c4cnccc34)CC1)O2 [TCMDC-133376],66.92
